Data: PubChem BioAssay AID492998 (Southern Research Specialized Biocontainment Screening …, 2010)
The campaign covered roughly 2,300 compounds. About 550 (24%) were called active. How the calls were made is not given here. Not all results are given here. Measured potencies and affinities stand elsewhere.

experiment: Vero E6 cell cytotoxicity, dose response, cytotoxicity control for non-replicating M. tuberculosis project, secondary assay (AID 492998); conditions: series mostly up to 20 µM

Compound	outcome
CC(C)(C)NC(=O)COC(=O)c1snc(C(=O)NC2CCCCC2)c1N	inactive
COc1ccc(NC(=O)COc2ccc3c(c2)CCC3)cc1	inactive
O=C(OCC(=O)c1c[nH]c2ccccc12)c1ccc([N+](=O)[O-])s1	inactive
O=C(CN1CCOCC1)N/N=C/c1ccc(-c2ccc(Br)cc2)o1	inactive
O=C(CCSc1nnc(-c2ccncc2)o1)Nc1cccc(Cl)c1	inactive
CCc1ccc(OCCCC(=O)Nc2nccs2)cc1	inactive
COc1ccc(C(=O)C2CCCN(C(=O)c3ccc(CSC)o3)C2)cc1F (stereo not drawn)	inactive
CSc1ccc(C(=O)C2CCCN(Cc3cc4ccccc4[nH]3)C2)cc1 (stereo not drawn)	inactive
O=C(CCS(=O)(=O)c1ccc(Cl)cc1)Oc1ccc2c(c1)OCO2	inactive
CC1=NN(C(=O)COc2ccccc2)C(O)(c2ccccc2)C1 (stereo not drawn)	inactive
CC(Cc1cccs1)NC(=O)c1cccc(Cl)c1 (stereo not drawn)	inactive
CCc1ccc(NC(=O)C(=O)NNC(=O)c2cccc(OC)c2)cc1	inactive
Cc1ccc(C(=O)Oc2cccc(-n3cnnn3)c2)cc1	inactive
CCOC(=O)c1csc(-c2snnc2C)n1	inactive
O=C(NNC1=C(C(=O)C(F)(F)F)CCC1)c1ccccc1Cl	inactive
N#CC1=C(N)Oc2n[nH]c(-c3cccnc3)c2C1c1ccc([N+](=O)[O-])o1 (stereo not drawn)	inactive
Cc1ccc(-c2nc3ccccn3c2Nc2ccccc2)o1	inactive
Cc1ccc(-c2nnc(NC3CCCC3)s2)cc1	inactive
Cc1c(-c2ccc(Br)cc2)nc2ccccn12	inactive
CCOC(=O)c1c(C)nc2cc(C)ccn12	inactive
FC(F)(F)c1ccc(-c2nnc(-c3cccnc3)o2)cc1	inactive

Compound	outcome
CCOC(=O)c1ccc(N=CC2=C(O)CC(C)(C)CC2=O)cc1	inactive
O=C(c1nnc(-c2ccc(Cl)cc2)o1)C1CCCC1	inactive
COc1ccc(CNC(=O)COC(=O)C2CC3C=CC2C3)cc1 (stereo not drawn)	inactive
CSc1ccc(COC(=O)CCS(=O)(=O)c2ccc(C)cc2)cc1	inactive
Cc1cc(OCCCn2ccnc2)ccc1C(C)C	inactive
C=C1Cn2c(nnc2-c2ccc(Cl)cc2)S1	inactive
Cc1cccc(OC(=O)c2ccc3nccnc3c2)c1	inactive
CCOC(=O)CN(C#N)c1nc(N(C)C)nc(N(C)C)n1	inactive
Cc1cc(OCCCCn2ccnc2)cc(C)c1Cl	inactive
O=C(COC(=O)c1ccccc1Br)Nc1ccccc1F	inactive
Cc1cccc(Cn2ccc(NC(=O)c3ccc4c(c3)OCO4)n2)c1	inactive
O=C(NCc1ccc2c(c1)OCO2)c1ccc(Cl)s1	inactive
CCc1ccc(NC(=O)COc2ccc3c(c2)OCO3)cc1	inactive
CCOC(=O)c1csc(COc2ccc(OC)cc2)n1	inactive
CC1(c2nnc(Cc3ccccc3)o2)CC(c2ccccc2[N+](=O)[O-])=NO1 (stereo not drawn)	inactive
Cc1ccc(C(=O)Nc2nccs2)cc1	inactive
Cc1ccc(CNC(=O)c2cnccn2)cc1	inactive
CN1C(=O)CC(N2CCC(c3nc4ccccc4s3)CC2)C1=O (stereo not drawn)	inactive
O=C(CNC(=O)c1ccccc1F)OCc1csc(-c2ccccc2)n1	inactive
O=C(CCSc1ccc(Cl)cc1)NC1CCCC1	inactive
FC(F)c1nnc2ccc(Cl)nn12	inactive

Compound	outcome
Cc1ncsc1CCOC(=O)c1ccc([N+](=O)[O-])cc1	inactive
CN(C)S(=O)(=O)c1ccc(C(=O)Oc2ccccc2)cc1	inactive
CCOC(=O)c1c(-c2ccc(C)o2)csc1NC(=O)CN1CCCCC1	inactive
O=C(NNC(=O)C12CC3CC(CC(C3)C1)C2)c1cnccn1	inactive
COc1ccc(OCC(=O)NNC(=O)c2ccccn2)cc1	inactive
O=C(COc1ccc(Cl)cc1)NNC(=O)c1ccccn1	inactive
O=C(Nc1ncccc1O)c1ccc(Oc2ccccc2)cc1	inactive
COc1ccc(C(=O)N/N=C/c2cccc3cccnc23)cc1	inactive
O=C(NC(=S)NNC(=O)[C@H]1C[C@@H]1c1ccccc1)c1cccc(F)c1	inactive
O=C(N/N=C/c1ccc[nH]1)c1cccnc1	inactive
O=C(OCC(=O)C12CC3CC(CC(C3)C1)C2)c1ccccn1	inactive
COc1cccc2[nH]c3c(Cl)ncnc3c12	inactive
CC1CCCN(CCSc2ccc(Cl)cc2)C1 (stereo not drawn)	inactive
O=C(COc1ccc2ccccc2c1)Nc1ccncc1	inactive
O=C1C=CC(=O)N1N(c1ccccc1)c1ccccc1	inactive
O=C(c1cccc2cccc(O)c12)N1CCCCC1	inactive
Cn1c(SCc2c(F)cccc2Cl)nc2c(c1=O)SCC2	inactive
Cc1cccc(NC(=O)CCSc2nnc(Cc3ccccc3)o2)c1	inactive
O=C(COC(=O)CCC(=O)c1ccc(F)cc1)Nc1ccc(F)cc1F	inactive
CC(/C=C/c1ccco1)=N/NC(=O)c1ccc(C)nc1	inactive
COc1ccc(OCC(=O)N/N=C2\CCc3ccccc32)cc1	inactive
